The supplement of paper PMC13380429

Test system: Vero E6 infected with SARS-CoV-2
Test: inhibition of SARS-CoV-2 cytopathic effect; higher = more antiviral protection, active = above 15
Settings: 48 h

Measured: inhibition of SARS-CoV-2 cytopathic effect

Nc1nccc(/C=C/c2ccccc2)n1
inactive: 1 nM 3.44% | 8.33 nM 3.79% | 100 nM 0.04% | 833.33 nM 0.59% | 10000 nM 2.05%

Cc1noc(C)c1-c1ccc(-c2cc(C(N)=O)c(NC(N)=O)s2)c(O[C@H]2CCNC2)c1
inactive: 1 nM 1.7% | 8.33 nM 2.12% | 100 nM 2.46% | 833.33 nM -12.1% | 10000 nM 2.19%

NC(=O)c1cccc2cn(-c3ccc([C@@H]4CCCNC4)cc3)nc12 [niraparib]
inactive: 1 nM -0.28% | 8.33 nM 0.08% | 100 nM -1.61% | 833.33 nM 3.39% | 10000 nM 5.55%

Nc1nc2c(ncn2[C@@H]2O[C@H](CO)[C@@H](O)[C@H]2O)c(=O)[nH]1 [guanosine]
inactive: 1 nM -3.19% | 8.33 nM -0.4% | 100 nM -0.7% | 833.33 nM -1.53% | 10000 nM 0.09%

CS(=O)(=O)c1cccc(CNc2nc(Nc3ccc4c(c3)CCC(=O)N4)ncc2C(F)(F)F)c1
inactive: 1 nM -1.14% | 8.33 nM -1.29% | 100 nM 0.06% | 833.33 nM 1.33% | 10000 nM -3.75%

C[C@]12CCC(=O)C=C1CC[C@@H]1[C@@H]2[C@@H](O)C[C@@]2(C)[C@H]1CC[C@]2(O)C(=O)COP(=O)(O)O [hydrocortisone-phosphate]
inactive: 1 nM 1.12% | 8.33 nM 3.34% | 100 nM 2.4% | 833.33 nM 2.84% | 10000 nM 1.11%

CCCC[P+](CCCC)(CCCC)Cc1ccc(NC(=O)[C@H](Cc2ccc3ccccc3c2)N/C(=N/C2CCCCC2)NC2CCCCC2)cc1
inactive: 1 nM -1.29% | 8.33 nM -0.27% | 100 nM -4.22% | 833.33 nM -4.62% | 10000 nM -2.72%

N#CCC(=O)NN [cyacetacide]
inactive: 1 nM -3.1% | 8.33 nM 1.89% | 100 nM 6.23% | 833.33 nM 6.6% | 10000 nM 7.12%

O=C(O)C[C@H]1CC[C@H](c2ccc(-c3ccc(Nc4ccc(C(F)(F)F)nc4)cn3)cc2)CC1
inactive: 1 nM -1.27% | 8.33 nM 0.84% | 100 nM -0.93% | 833.33 nM -2.65% | 10000 nM 1.98%

N#CC[C@@H](C1CCCC1)n1cc(-c2ncnc3[nH]ccc23)cn1 [ruxolitinib-(S)]
inactive: 1 nM -2.23% | 8.33 nM -0.87% | 100 nM -1.21% | 833.33 nM 0.43% | 10000 nM -3.24%

CC(C)c1ccc2c(c1)CC[C@H]1[C@](C)(CN)CCC[C@]21C [lylamine]
inactive: 1 nM -2.24% | 8.33 nM 0.4% | 100 nM 0.03% | 833.33 nM -2.43% | 10000 nM -18.1%

NC(=O)c1cccnc1 [nicotinamide]
inactive: 1 nM -0.85% | 8.33 nM 1.53% | 100 nM -1.16% | 833.33 nM 2.49% | 10000 nM 7.29%

CC(C)(CO)[C@@H](O)C(=O)NCCC(=O)O [pantothenic-acid]
inactive: 1 nM 0.14% | 8.33 nM -0.18% | 100 nM 0.03% | 833.33 nM -0.87% | 10000 nM 2.81%

CNc1nc(C)nc(N[C@H]2CCC[C@@H](C(=O)NCc3ccc(C#N)cc3C(F)(F)F)C2)n1
inactive: 1 nM 1.51% | 8.33 nM -1.43% | 100 nM -0.92% | 833.33 nM -0.12% | 10000 nM -2.39%

CN1CCc2cc(Cl)c(O)cc2[C@@H](c2ccccc2)C1
inactive: 1 nM 10.5% | 8.33 nM 6.47% | 100 nM 7.29% | 833.33 nM 2.11% | 10000 nM -0.78%

CN1CC[C@H](c2c(O)cc(O)c3c(=O)cc(-c4ccccc4Cl)oc23)[C@H](O)C1 [alvocidib]
inactive: 1 nM 2.38% | 8.33 nM 1.53% | 100 nM 7.55% | 833.33 nM -19.4% | 10000 nM -9.43%

C[C@@H]1CC[C@H]2C(C)(C)[C@H]3C[C@@]12CC[C@@]3(C)O [cedrol]
inactive: 1 nM -1.18% | 8.33 nM -3.1% | 100 nM -1.28% | 833.33 nM -1.1% | 10000 nM -1.09%

O=C(O)c1cc(O)c2c(Cl)cc(Cl)cc2n1 [5,7-dichlorokynurenic-acid]
inactive: 1 nM 1.65% | 8.33 nM -2.54% | 100 nM -2.79% | 833.33 nM 0.55% | 10000 nM -0.44%

CCN(CC)CCCC(C)Nc1c2ccc(Cl)cc2nc2ccc(OC)cc12 (stereo not given) [mepacrine]
inactive: 1 nM 3.59% | 8.33 nM 0.39% | 100 nM 5.65% | 833.33 nM 5.16% | 10000 nM -17.4%

O=[N+]([O-])c1cnc(Sc2nnc(O)n2-c2ccc3c(c2)OCCO3)s1
inactive: 1 nM 0.17% | 8.33 nM 0.75% | 100 nM 1.8% | 833.33 nM 0.05% | 10000 nM -17.7%

N#Cc1ccc(COC[C@H]2O[C@@H](n3c(NCc4ccc(Cl)c(Cl)c4)nc4c(N)ncnc43)[C@H](O)[C@@H]2O)cc1
inactive: 1 nM 2.98% | 8.33 nM -0.66% | 100 nM -1.89% | 833.33 nM -0.44% | 10000 nM -3.34%
